Experimental findings from PubChem BioAssay (NCATS) are described below.

Inconclusive results are not listed. Calls of active or inactive are those of the source. Unless noted, calls follow the shape of the dose curve; as a rule, active = well fitted curve in the direction sought with a large enough effect; inconclusive = small, poorly fitted or top-dose-only effect, or another doubt; inactive = no such curve, though single readings can be large; an effect the other way counts as inactive or inconclusive.

The nature of assay [1]: P-glycoprotein substrates identified in KB-3-1 adenocarcinoma cell line, qHTS therapeutic library screen (AID 1346986). Also: nearly all actives have a fitted effect of over 60% in size.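 Also: potency is read from the fitted curve at half-maximal effect; potency is for cytotoxicity meaning loss of cell viability.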 In a few lines: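 In 1536-well format, 500 cells/well received pinned compound titrations and were incubated 72 h, 5% CO2. Viability was read by CellTiter-Glo; cytotoxic if AC50 < 10 uM and efficacy >50%.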
In general terms: In qHTS, concentration-response curves come from the screen itself.

Assay [2] in a line: P-glycoprotein substrates identified in KB-8-5-11 adenocarcinoma cell line, qHTS therapeutic library screen (AID 1346987). Also: nearly all actives have a fitted effect of over 65% in size. Also: potency is read from the fitted curve at half-maximal effect. In a few lines: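 Luminescence from CellTiter-Glo, read 5 min after addition, quantified survival of KB-8-5-11 (P-gp-overexpressing) cells exposed to compounds for 72 h. AC50 was derived from concentration-response curves.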
Assay [3] can be described thus: Primary qHTS for inhibitors of nuclear receptor binding SET domain protein 2 (NSD2) in an isogenic RCH-ACV NSD2 p.E1099K mutant (9B) (AID 1645876). Also: nearly all actives have a fitted effect of over 70% in size. Also: potency is read from the fitted curve at half-maximal effect.
A short description of assay [4]: Primary qHTS for inhibitors of nuclear receptor binding SET domain protein 2 (NSD2) in an RCH-ACV wild type WT cells (2C) (AID 1645877). Also: nearly all actives have a fitted effect of over 70% in size. Also: potency is read from the fitted curve at half-maximal effect.
Assay [5] addresses Glutathione peroxidase 1 (Homo sapiens) (UniProt P07203). Kind of assay: Primary qHTS Assay for Inhibitors of Recombinant Selenoprotein Glutathione Peroxidase 1 (GPX1) (AID 1845191). Also: nearly all actives have a fitted effect of over 65% in size. In a few lines: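 GR-coupled readout: NADPH consumption tracked by fluorescence, ex 340/em 450 nm, at t=0 and after 15 min at RT. Final mix 10 nM GPX1, 1 mM GSH, 0.5 mM CHP, 0.5 mM NADPH, 100 nM GR, 0.01% BSA, following 30 min enzyme–compound preincubation.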

In assay [6] the target is Phospholipid hydroperoxide glutathione peroxidase GPX4 (Homo sapiens) (UniProt P36969). Kind of assay: Primary qHTS Assay for Inhibitors of Recombinant Selenoprotein Glutathione Peroxidase 4 (GPX4) (AID 1845192). Also: nearly all actives have a fitted effect of over 65% in size. To be noted: outcome: dose series up to 50 µM unless noted. In a few lines: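 Steps: GPX4 plus compound, 30 min RT; add GR/GSH/NADPH master mix; start with cumene hydroperoxide; read 340/450 nm fluorescence at 0 and 15 min. Finals were 200 nM GPX4, 1 mM GSH, 0.5 mM CHP, 0.5 mM NADPH, 100 nM GR.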

A short description of assay [7]: qHTS drug screen for cell cycle checkpoint inhibitors in PARPi-resistant BRCA-mutant ovarian cancer cell lines. (AID 1963452; calls by dose curve). To be noted: PEO1/OlaR viability, CellTiter-Glo luminescence, 96 h, stronger effect = lower value. In a few lines: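 PEO1, PEO4 and PEO1/OlaR ovarian cancer cells, 600 per well, exposed 96 h at 37C to a dilution series. Viability read by CellTiter-Glo luminescence, normalized to DMSO and empty wells; activity summarized as Z-AUC.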

Assay [8] in a line: qHTS to identify inhibitors of the type 1 interferon - major histocompatibility complex class I in skeletal muscle: primary screen against the NCATS Mechanism Interrogation Plate v5.0 (MIPE) Libary (AID 1347411).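 Also: plate controls were vehicle for no effect and reference inhibitor for full effect; nearly all actives have a fitted effect of over 65% in size.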 In a few lines: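 Seed engineered human myoblasts (HLA-B HiBit) in medium without dexamethasone containing 4 ng/ml IFN-beta; after 1 hr add compound titrations (top 46 uM final). Incubate 24 hrs at 37 C, lyse 10 min with HiBiT reagent, read luminescence.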

The target in assay [9] is Calcium and integrin-binding protein 1 (Homo sapiens) (UniProt Q99828). As to the kind of experiment: Primary qHTS for Identification of Calcium Integrin Binding Protein 1 (CIB1) Competitor (AID 1508620).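 Also: GST tagged CIB1 binding a fluorescein labelled alphaIIb integrin peptide tracer; top concentration of the series differs between compounds; % is scaled to controls: 0 for no effect and ±100 for the full control effect.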 In a few lines:
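Fluorescence polarization competition: GST-tagged CIB1 (1 uM final) preincubated with compound 15 min at room temperature, then FITC-labelled alphaIIb peptide (100 nM final) added. After 15 min at room temperature, polarization read at Ex 480/Em 540.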

The mark [10] stands for this setting: measured here: PEO1 parental Z-AUC.

Glutathione peroxidase 1 (Homo sapiens), sequence (P07203 whole entry, looked up): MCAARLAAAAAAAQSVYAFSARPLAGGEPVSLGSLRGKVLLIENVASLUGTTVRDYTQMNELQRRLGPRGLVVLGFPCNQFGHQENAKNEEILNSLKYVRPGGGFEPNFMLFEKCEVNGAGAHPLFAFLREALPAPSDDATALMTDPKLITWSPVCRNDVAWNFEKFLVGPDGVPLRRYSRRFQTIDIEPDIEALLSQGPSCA
Phospholipid hydroperoxide glutathione peroxidase GPX4 (Homo sapiens), sequence (P36969 whole entry, looked up): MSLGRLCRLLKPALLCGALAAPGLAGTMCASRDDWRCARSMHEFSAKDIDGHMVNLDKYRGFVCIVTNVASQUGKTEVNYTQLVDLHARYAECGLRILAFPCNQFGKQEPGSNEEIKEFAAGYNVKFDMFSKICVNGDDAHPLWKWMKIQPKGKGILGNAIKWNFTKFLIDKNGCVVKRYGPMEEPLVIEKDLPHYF
Calcium and integrin-binding protein 1 (Homo sapiens), sequence (Q99828 whole entry, looked up): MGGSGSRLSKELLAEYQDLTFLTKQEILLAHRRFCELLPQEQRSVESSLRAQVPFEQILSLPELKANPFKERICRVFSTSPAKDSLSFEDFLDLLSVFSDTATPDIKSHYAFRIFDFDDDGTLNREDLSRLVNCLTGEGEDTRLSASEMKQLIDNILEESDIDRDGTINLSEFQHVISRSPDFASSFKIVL

As to `Cc1cc(Nc2nn(-c3ccccc3)c(=O)c3ccccc23)n[nH]1`, the Potency in assay [1] is 6.51 µM (active); in assay [2], 11.6 µM (active); in assay [3], 1.16 µM (active); in assay [4] it was 1.03 µM (active). Besides, in [5], the Potency result is “inactive”.

With `CC1=CC(=O)C(C(C)C)=C/C1=N/OC(=O)c1ccccc1C`, the Potency result in [1], in assay [2] and in assay [5] was “inactive” each time. For the same compound, the Potency was 8.2 µM (active) in [3] and 11.6 µM (active) in assay [4].

As for `O=C1Cc2c([nH]c3ccc([N+](=O)[O-])cc23)-c2ccccc2N1`, the Potency in [1] was 1.78 µM (active); in assay [2] it was 2.52 µM (active); in assay [3] it was 0.796 µM (active); in [4] it was 0.632 µM (active). Also, in [5], the Potency result was “inactive”.

Turning to `COC1(c2sc3c(N4CCOCC4)nc(-c4cnc(N)nc4)nc3c2C)COC1`, the Potency in assay [1] was 0.184 µM (active); in assay [2] it was 0.184 µM (active); in assay [3] it was 0.209 µM (active); in assay [4] it was 0.186 µM (active). Besides, the Potency entry in assay [5] and in [6] was “inactive” in each case. The Z-AUC in assay [7] is -1.69 (inactive); in [7] (setting [10]), -1.58; in assay [7] (measured here: PEO4 Z-AUC), -1.08.

For the compound `O=C1O[C@H](C(O)CO)C(=O)C1=O` (stereo partly drawn), the Potency result in [1], in assay [2], in assay [3], in assay [4] and in assay [5] was “inactive” each time.

In the case of `CCCCCCCCCCCCCCCCOCCCOP(=O)(O)COC(CO)Cn1ccc(N)nc1=O` (stereo not drawn), the Potency in assay [1] is 8.2 µM (active); in [4] it was 18.6 µM (active). Besides, the Potency result in assay [8], in assay [5] and in assay [6] was “inactive” each time. In assay [9], the result was inactive. Besides, the Z-AUC in assay [7] is 0.0641 (inactive); in assay [7] (setting [10]), -0.362; in [7] (measured here: PEO4 Z-AUC), -0.397.
